Inconclusive results are not listed. A call without a number means that no potency is given here. A number with no mark means an inactive call. The source made the active and inactive calls. Calls come from the whole dose curve; as a rule, active = well fitted inhibition curve with a large enough effect; inconclusive = small, poorly fitted or top-dose-only effect; inactive = no such curve, though single readings can be large or run the other way. Where a SMILES comes first, the peptide text is derived from it. [ ]: non-standard residue; d: D form. dPhe(4-Cl) = N[C@H](Cc1ccc(Cl)cc1)C(=O)O; d2Nal = N[C@H](Cc1ccc2ccccc2c1)C(=O)O; dCit = NC(=O)NCCC[C@@H](N)C(=O)O; d3Pal = N[C@H](Cc1cccnc1)C(=O)O
How the values were obtained:
[1] = tested on: Zika virus NS2B-NS3 protease (unlinked complex); assay: Primary screen GU Rhodamine qHTS for Zika virus inhibitors: Unlinked NS2B-NS3 protease assay (AID 1347159); settings: Recombinant ZIKV NS2B-NS3 protease, Rhodamine110 substrate fluorescence; series mostly up to 107 µM; note: nearly all actives have a fitted effect of over 60% in size; note: potency is the fitted concentration of half-maximal effect
How it was run: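 A qHTS format was used, with compound concentrations ranging up to 114 microM. Each compound was preincubated with 25 nM NS2B-NS3 protease, and the substrate was then added at 1.5 microM. Curves were fitted with a 4-parameter Hill model.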

[2] = tested on: Zika virus NS2B-NS3 protease (linked construct); assay: Primary screen NINDS Rhodamine qHTS for Zika virus inhibitors (AID 1347160); settings: purified NS2B-NS3 protease, Rhodamine110 substrate fluorescence; series mostly up to 57.1 µM; note: nearly all actives have a fitted effect of over 55% in size
How it was run: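 Kinetic fluorescence (Ex 480 nm, Em 540 nm) over 15 min with 1.5 microM Rhodamine110 peptide and 25 nM linked protease.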

Row | SMILES | Potency [1] | Potency [2] | activity change, negative = inhibition [1] | activity change, negative = inhibition [2]
1 | O=S(=O)(NCC1CC1)c1ccc(Nc2nccc(N3CCCc4cc(O)ccc43)n2)cc1 | 39.8 µM (active) | inactive |  | 
2 | C[C@@H]1[C@H]2[C@H](O[C@@H]3O[C@H](CO)[C@@H](O)[C@H](O)[C@H]3O)OC=C(C(=O)O)[C@H]2C[C@@H]1O | inactive | inactive |  | 
3 | COc1ccc(-c2ccc(-c3cn(C(=O)N4CCCCC4c4ccccc4)nn3)cc2)cc1 (centres undefined) | inactive | inactive |  | 
4 | CO[C@H]1/C=C\O[C@@]2(C)Oc3c(C)c(O)c4c(O)c(c5c(nc6cc(C)ccn65)c4c3C2=O)NC(=O)/C(C)=C\C=C/[C@H](C)[C@H](O)[C@@H](C)[C@@H](O)[C@@H](C)[C@H](OC(C)=O)[C@@H]1C | inactive | inactive |  | 
5 | CC1(C)CCC[C@]2(C)[C@H]3CC(=O)O[C@]3(C)CC[C@@H]12 | inactive | inactive |  | 
6 | CC(C)=CCC[C@](C)(O)[C@H]1CC[C@]2(C)[C@@H]1[C@H](O)CC1[C@@]3(C)CC[C@H](O)C(C)(C)[C@@H]3[C@@H](O[C@@H]3O[C@H](CO)[C@@H](O)[C@H](O)[C@H]3O[C@@H]3O[C@H](CO)[C@@H](O)[C@H](O)[C@H]3O)C[C@]12C (some centres undefined) | inactive | inactive |  | 
7 | C=C1C(=O)O[C@@H]2/C=C(\C)C(=O)/C=C/[C@](C)(O)C[C@@H](OC(=O)C(C)C)[C@@H]12 | inactive | inactive |  | 
8 | O=C1NC2CCc3nc4ccccc4c(=O)n3C2=Nc2ccccc21 (centres undefined) | inactive | inactive |  | 
9 | COc1cc(/C=C/C(=O)O[C@H]2[C@H](O)[C@@H](CO)O[C@@]2(CO)O[C@H]2O[C@H](CO)[C@@H](O)[C@H](O)[C@H]2O)ccc1O | inactive | inactive |  | 
10 | COC(=O)C1=CO[C@@H](O[C@@H]2O[C@H](CO)[C@@H](O)[C@H](O)[C@H]2O)[C@@H]2[C@@](C)(O)[C@@H](OC(=O)/C=C/c3ccc(O)cc3)C[C@]12O | inactive | inactive |  | 
11 | Cc1cc2c(F)c(Oc3ncnn4cc(OCC(C)O)c(C)c34)ccc2[nH]1 (centres undefined) | inactive | inactive |  | 
12 | C/C(=C\CCC(C)CCO)C(=O)OC1(C)CCC2C(C(=O)O)=COC(OC3OC(CO)C(O)C(O)C3O)C21 (centres undefined) | inactive | inactive |  | 
13 | CN(CCc1ccc(Nc2ncc(-c3cccnc3)s2)cc1)Cc1ccccc1 | inactive | inactive |  | 
14 | CC(=O)N[C@H](Cc1ccc2ccccc2c1)C(=O)N[C@H](Cc1ccc(Cl)cc1)C(=O)N[C@H](Cc1cccnc1)C(=O)N[C@@H](CO)C(=O)N[C@@H](Cc1ccc(O)cc1)C(=O)N[C@H](CCCNC(N)=O)C(=O)N[C@@H](CC(C)C)C(=O)N[C@@H](CCCN=C(N)N)C(=O)N1CCC[C@H]1C(=O)N[C@H](C)C(N)=O (Ac-[d2Nal][dPhe(4-Cl)][d3Pal]SY[dCit]LRP[dA]-NH2) | inactive | inactive |  | 
15 | CN1CCN(C2CCC(n3cc(-c4ccc(Oc5ccccc5)cc4)c4c(N)ncnc43)CC2)CC1 (centres undefined) | inactive | inactive |  | 
16 | O=C(CSc1nc2c(c(=O)n1-c1ccccc1)SCC2)Nc1ccc(-c2ccccc2)cn1 | inactive | inactive |  | 
17 | COc1ccc(CC2NCCc3c2[nH]c2ccc(C)cc32)cc1OC (centres undefined) | inactive | inactive |  | 
18 | C=C(C)[C@@H]1CC[C@]2(C)CC[C@]3(C)[C@H](CC[C@@H]4[C@@]5(C)CC[C@@H](O)C(C)(C)[C@@H]5CC[C@]43C)[C@@H]12 | inactive | inactive |  | 
19 | Cc1ccc(S(=O)(=O)c2ccc([N+](=O)[O-])o2)cc1 | inactive | inactive |  | 
20 | COC(=O)N[C@@H](C)CNc1nccc(-c2cn(C(C)C)nc2-c2cc(Cl)cc(NS(C)(=O)=O)c2F)n1 | inactive | inactive |  | 
21 | CC(=O)/C=C/[C@H]1[C@](C)(O)[C@@H](O)[C@H](OC(C)=O)C2C(C)(C)CCC[C@@]21C (some centres undefined) | inactive | inactive |  | 
22 | C[C@@H]1O[C@@H](O[C@H]2[C@H](O[C@H]3CC[C@@]4(C)C(CC[C@]5(C)C4CC=C4[C@@H]6CC(C)(C)CC[C@]6(C(=O)O[C@@H]6OC[C@H](O)[C@H](O)[C@H]6O[C@@H]6O[C@@H](C)[C@H](O[C@@H]7O[C@H](CO)[C@@H](O)[C@H](O)[C@H]7O)[C@H](O)[C@H]6O)[C@H](O)C[C@]45C)C3(C)C)O[C@H](CO)[C@@H](O[C@@H]3OC[C@@H](O)[C@H](O)[C@H]3O)[C@@H]2O)[C@H](O)[C@H](O)[C@H]1O (some centres undefined) |  |  | -6.95% [at 19.1 µM] | -3.53% [at 10.7 µM]

Reference: PubChem BioAssay (NCATS)
